# ATXN2 expr inh = reduces ATXN2 reporter expression in HEK-293 cells; HEK-293 ATXN2-luciferase reporter, luminescence, 24 h; Potency, µM (highest dose often 57 µM), usual class: inhibitors; hit rate 0.72% among 360,000; also: nearly all actives have a fitted effect of over 55% in size
#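 ATXN2-luciferase reporter cells (luciferase flanked by upstream and downstream ATXN2 gene portions) were treated 24 h at 37 °C with compounds at up to 57 uM. SteadyGlo luminescence gave expression; GF-AFC fluorescence gave viability.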
# a7 integrin act = activates integrin-mediated alleviation for muscular dystrophy. alpha7betagal myoblasts, beta-gal FDG fluorescence, 48 h. Potency, µM (doses to about 38.3 µM), actives largely listed as activators. hit rate 0.064% among 350,000. AID 624291; also: nearly all actives have a fitted effect of over 60% in size
#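 Alpha7betagal+/- myoblasts (passage 13) were plated 16-24 hr, then exposed to compounds (1:260 dilution of DMSO stock) for 48 hours at 37C. After MPER lysis, β-galactosidase reporter activity was read as FDG fluorescence (ex 480/em 540) after 30 minutes.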
# IL1B secr inh = inflammasome signaling inhibition, IL-1 beta readout; THP-1 LPS/ATP IL-1B secretion, AlphaLISA, 16 h; active compounds read low; hit rate 4.7% among 360,000; activity change, % at 57.5 µM; in the data active = activity change below about -50%; inconclusive = mostly about -30% to -49%
#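 THP-1 cells pretreated 1 hr with compounds (up to 57.5 uM final), then stimulated with LPS (250 ng/mL final) plus ATP (1.25 mM final); secreted IL-1B measured by AlphaLISA after 16 hr, decreased signal indicating inhibition.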
# S2 tox = cell viability loss in ATXN counter-screen; S2 cells (HEK-293 line with an ATXN2-luciferase reporter) viability, CellTiter-Fluor protease fluorescence, 24 h; Potency, µM (titrated, usually from 56.7 µM), hits mostly cytotoxic; hit rate 0.49% among 400,000; AID 651635; also: nearly all actives have a fitted effect of over 40% in size
# DRD3 antagonist = antagonists of human D3 dopamine receptor. max response, negative = inhibition, %. hit rate 2.5% among 360,000. D3R cells, DiscoveRx beta-arrestin luminescence, antagonist mode; active compounds read low. AID 652054. P35462; in the data active = max response below about -50%; inconclusive = no clear call, values can overlap the other calls
# Target sequence (P35462 whole entry, looked up): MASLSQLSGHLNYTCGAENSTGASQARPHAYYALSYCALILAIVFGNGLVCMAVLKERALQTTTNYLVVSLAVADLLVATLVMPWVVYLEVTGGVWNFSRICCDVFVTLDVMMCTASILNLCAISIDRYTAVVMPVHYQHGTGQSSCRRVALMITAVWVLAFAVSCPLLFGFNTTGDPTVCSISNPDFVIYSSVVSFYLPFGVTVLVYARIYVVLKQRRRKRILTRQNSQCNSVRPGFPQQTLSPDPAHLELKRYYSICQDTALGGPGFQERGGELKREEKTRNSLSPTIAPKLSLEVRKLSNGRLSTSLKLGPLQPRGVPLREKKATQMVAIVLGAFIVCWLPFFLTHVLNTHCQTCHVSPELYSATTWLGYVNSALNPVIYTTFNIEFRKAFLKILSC
#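 Cells plated overnight at 1500 cells/well, then exposed to library compounds with dopamine controls for 90 minutes at 37 degrees C. DiscoveRx reagent added for 30–60 minutes at room temperature; luminescence read, quantitative HTS format.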
# D3 ag = D3 dopamine receptor (human) agonism | AID 652048 | hit rate 0.58% among 410,000 | D3R DiscoveRx beta-arrestin cells, luminescence, 90 min | P35462 | max activation, %; in the data active = max activation above about 30%
#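 Agonist mode: compounds and dopamine controls were applied to plated cells for 90 min at 37 degrees C after an overnight attachment at 1500 cells/well. Luminescent read-out followed 30 - 60 minutes at room temperature with DiscoveRx detection reagent.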
# Hits are given with their value; – = inactive; ? = inconclusive; · = not tested or not shown. Only some compounds are listed: those with a hit (about 7% of all), similar ones and a draw of the others. Unless noted, calls follow the shape of the dose curve; as a rule, active = well fitted curve in the direction sought with a large enough effect; inconclusive = small, poorly fitted or top-dose-only effect, or another doubt; inactive = no such curve, though single readings can be large; an effect the other way counts as inactive or inconclusive.
SMILES,ATXN2 expr inh,a7 integrin act,IL1B secr inh,S2 tox,DRD3 antagonist,D3 ag
CN1CN(c2ccccc2)C2(CCN(CCCSc3ccccc3NC(=O)/C=C/c3ccccc3)CC2)C1=O,?,–,-71,–,-107,–
NS(=O)(=O)c1cccc(N2CCNCC2)c1,–,–,–,–,–,–
C=CCCC[C@@H]1OC(=O)CNC(=O)C([C@@H](C)CC)NC(=O)[C@@H]2CCCN2C(=O)C([C@@H](C)CC)OC(=O)[C@H](Cc2ccccc2)N(C)C(=O)[C@H](C(C)C)NC(=O)C1(C)C (some centres undefined),32µM,·,-52,?,?,–
CCOc1ccc(-c2c(C)n(-c3ccc(OCC)cc3)c3[n+]2CCCCC3)cc1,?,?,-92,–,–,–
COc1ccc2c(c1)/C(=C/c1cnc[nH]1)C(=O)N2,?,·,-111.3,?,–,–
Cc1cc(C(=O)CS(=O)c2ccc(F)cc2)cc(C)c1OC(=O)N(C)C (centres undefined),–,–,–,–,–,–
Oc1ccccc1CN(CCc1ccccc1)Cc1ccccc1,–,–,–,–,–,–
C/C(=N\NC(N)=S)C12CC3CC(CC(C3)C1)C2,?,–,?,15.8µM,–,–
CCCNC(=O)c1cc2c(c(-c3cccc(-c4cc5ccccc5o4)c3)n1)[C@H](CCO)N(C(=O)NC(C)C)C2,?,·,-72,?,–,–
CCCc1nnc(NC(=O)CCC(=O)N2CCN(CCOC(c3ccccc3)c3ccccc3)CC2)s1,–,–,–,–,–,–
O=[N+]([O-])c1ccc(C(c2ccc([N+](=O)[O-])cc2)c2ccc([N+](=O)[O-])cc2)cc1,32µM,–,–,?,–,–
CN1C[C@H](C(=O)N[C@]2(C)O[C@@]3(O)[C@@H]4CCCN4C(=O)[C@H](Cc4ccccc4)N3C2=O)CC2c3cccc4[nH]cc(c34)C[C@H]21 (some centres undefined),–,·,–,?,-65.3,–
O=C1NC(=O)C(=Cc2cccs2)C(=O)N1,–,–,–,–,–,–
Cn1c(NN=O)nc2ccccc21,?,–,–,14.1µM,–,–
C#CCN(C[C@@H]1[C@@H](OC(=O)Nc2c(C)noc2C)[C@@H](OC(=O)Nc2c(C)noc2C)Cn2c(=O)n(CCCCCC)c(=O)n21)S(=O)(=O)c1ccc(C)cc1,–,–,-59,–,–,–
CN1C(=O)NC(=O)/C(=C/c2ccc([N+](=O)[O-])s2)C1=O,–,–,–,?,–,–
COc1ccccc1N1CCN(C2CCN(C(=O)c3cc(OC)c(OC)c(OC)c3)CC2)CC1,–,–,–,?,–,–
Cn1sc(Cl)cc1=O,·,·,·,·,·,–
CCCCCSc1cc(O)c(C(CNC)C(C)C)cc1OC (centres undefined),–,–,-68,–,–,–
CCCCCN1C(=O)c2cc(OC)ccc2[C@@]2(C(=O)OCC)Cc3cc(Cl)ccc3[C@@H]12,7.1µM,·,·,8.9µM,?,–
CCOc1ccc(-n2c(-c3ccoc3)nc3ccccc3c2=O)cc1,–,–,–,–,–,–
CC1(C)CC(=O)C2=C(C1)NC(=O)C21C(C(=O)OC(C)(C)C)=C(N)Oc2ccc(Br)cc21 (centres undefined),–,–,–,–,–,31
COC(=O)[C@@H]1N=C(c2ccc(OC)cc2)O[C@]12C(=O)N(C)c1ccc(Cl)cc12,–,·,–,–,–,–
COc1ccc(-c2nc3ccc(C(=O)N4CCC5(CC4)OCCO5)cc3nc2-c2ccc(OC)cc2)cc1,–,–,–,–,–,–
Cc1ccc(C)c(-n2c(C)nc3ccccc3c2=O)c1,·,–,–,?,–,–
SMILES,ATXN2 expr inh,a7 integrin act,IL1B secr inh,S2 tox,DRD3 antagonist,D3 ag
COc1cccc2c1cc([N+](=O)[O-])c1c(C(=O)O)cc3c(c12)OCO3,?,–,-58,?,–,–
COc1ccc(NC(C)=O)cc1NC(=O)c1cccn(Cc2ccccc2)c1=O,–,·,·,–,·,–
O=C(COc1ccc2ccc(=O)oc2c1)N1C[C@H]2C[C@@H](C1)c1cccc(=O)n1C2,–,–,–,–,–,–
c1ccc2c(c1)CC1CNCc3cccc(c31)S2 (centres undefined),–,–,–,–,–,–
CCOc1ccccc1CNCCc1ccc2c(c1)OCO2,–,–,-59.8,–,–,–
CCc1ccc(N2C(=O)NC(=O)/C(=C\C=C\c3ccco3)C2=O)cc1,·,–,-96,10µM,–,–
COc1ccc(Nc2nc(NC(C)C)nc3ccsc23)cc1OC,–,·,-89.1,?,–,–
C[C@H]1CN([C@@H](C)CO)C(=O)CCCn2nncc2CO[C@@H]1CN(C)C(=O)Nc1ccc(N2CCCCC2)cc1,–,–,–,–,–,–
CCOC(=O)[C@]12Cc3cc(C)ccc3[C@H]1N(C)C(=O)c1cc(OC)ccc12,?,·,-116.2,?,?,–
COC(=O)C(Cl)C(=O)OC,–,·,·,?,·,–
Cc1ccc2c(c1)CC1(CN2C)C(=O)NC(=O)N(c2ccc(C)c(C)c2)C1=O (centres undefined),–,–,–,–,–,–
Cc1c(C)c2ccc(OCC(=O)N3C[C@H]4C[C@@H](C3)c3cccc(=O)n3C4)c(C)c2oc1=O,–,–,–,–,–,–
Cc1ccc2c(c1)c(C1=c3ccccc3=NC1=O)c(O)n2C,·,–,–,?,-80,–
COc1cc(/C=C2\C(=O)NC(=O)N(c3ccccc3)C2=O)cc(OC)c1OC,–,–,–,–,–,–
O=C(c1ccc2c(c1)N(Cc1ccc(F)cc1)CCS2)N1CCC2(CC1)OCCO2,–,–,-65,–,–,–
CCOC(=O)[C@]12Cc3cc(Cl)ccc3[C@H]1N(C)C(=O)c1ccccc12,–,·,-62,–,–,–
CCCN(CC#CCOc1ccc(OC)cc1)CCC,–,–,–,–,-52,–
O=Cc1cn(Cc2ccc(F)cc2)c2ccccc12,14.1µM,–,–,–,–,–
COc1cccc(NP(=O)(Oc2ccccc2Cl)Oc2ccccc2Cl)c1,?,–,-87.3,?,–,–
CCOC(=O)C1(CCCc2ccccc2)CCN(C2CCCC2)CC1,–,–,-73.7,–,?,–
Cc1ccc(N2C(=O)NC(=O)/C(=C/C=C/c3ccco3)C2=O)cc1,?,–,-75,?,?,–
Cc1ccc2oc(-c3ccc(Cl)cc3)c(O)c(=O)c2c1,?,·,·,?,·,–
C#CCN1CCN(c2ccc(F)cc2)CC1,–,–,–,–,–,–
CC(C)Oc1cccc(C(=O)C2CCCN(Cc3ccon3)C2)c1 (centres undefined),–,–,–,–,–,–
O=c1[nH]c(O)c(C=Nc2cccc(F)c2)c(=O)[nH]1,·,–,–,–,–,–
CCOc1ccc(N2C(=O)/C(=C\c3cccs3)C(=O)NC2=S)cc1,31.6µM,–,-99.1,35.5µM,?,–
O=[N+]([O-])c1ccc(N2CCOCC2)c2cccnc12,·,–,–,·,–,–
CC1C=CCCC12C(=O)NC(=O)NC2=O (centres undefined),–,–,–,–,–,–

# Compound activity from PubChem.
